Results as given in PubChem BioAssay.
Unmarked numbers belong to inactive results.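 The calls were made as follows: active = viability loss from added drug above about 55%, and viability with drug at most 40%, in both replicates (limit read from the data, passing the limit was not always enough); inconclusive = both conditions met in only one replicate; inactive = neither replicate meets both conditions.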

Test: reversal of MRP1-mediated doxorubicin resistance, pilot screen, H69AR cells, doxorubicin co-treatment (AID 601)
Details: H69AR cells + 2 uM doxorubicin, CellTiter-Glo, 72 h; at 10 µM; stronger effect = higher value

Row | Structure (SMILES) | differential viability (reversal)
1 | Cn1c(=O)c2c(nc(N3CCCCC3)n2CCSc2nc3ccccc3o2)n(C)c1=O | 1.8%
2 | CCOC(=O)C1=C(C)N=c2s/c(=C\c3cccn3C)c(=O)n2C1c1cccc(OC)c1OC (stereo unspecified) | -1.62%
3 | C=CCn1c(SCC(=O)O)nnc1-c1cccc(Cl)c1 | 12.6%
4 | Cc1ccc(S(=O)(=O)N2CCC(C(=O)NCCN3CCCCCC3)CC2)cc1 | 18.1%
5 | CCOC(=O)c1sc(N2C(=O)C(O)=C(C(=O)c3ccco3)C2c2ccccc2)nc1C (stereo unspecified) | 1.33%
6 | COc1cc(C)nc(NS(=O)(=O)c2ccc(C)cc2)n1 | -1.31%
7 | CCCCC(=O)Nc1nn(CCC)c2nc3ccccc3cc12 | -5.81%
8 | CCCCCOC(=O)CSc1nnc(-c2cc(OC)c(OC)c(OC)c2)o1 | 10.6%
9 | O=C(CN1CCN(C(=O)c2ccccc2)CC1)Nc1ncc(Br)cc1Br | -6.92%
10 | O=C(c1ccc2c(c1)OCCO2)C1CCN(C(=O)c2ccc(F)cc2)CC1 | -16.2%
11 | Cc1cc2c(c(=O)n1CCc1ccccc1)C(C(C)C)C(C#N)=C(N)O2 (stereo unspecified) | -9.34%
12 | Cc1cc(NC(=O)Cn2cnc3c(cnn3C(C)(C)C)c2=O)no1 | 2.12%
13 | O=C(OCCCCN1C(=O)c2ccccc2C1=O)c1n[nH]c2ccccc12 | 6.39%
14 | CCOC(=O)CSc1nnc(-c2ccccc2OC)o1 | -11%
15 | O=C(Nn1cnnc1)c1cc2c(s1)CCCC2 | -2.61%
16 | Cc1cc2nc(C3CCN(CC4COc5ccccc5O4)CC3)[nH]c2cc1C (stereo unspecified) | 22.7%
